# From ChEMBL document CHEMBL2218924, “A broad activity screen in support of a chemogenomic map for kinase signalling research and drug discovery” (Biochem J, 2013)
# Columns and labels:
# [1] = molecular target: Platelet-derived growth factor receptor alpha (Homo sapiens) (UniProt P16234); conditions: at 10 µM
# [2] = molecular target: Platelet-derived growth factor receptor beta (Homo sapiens) (UniProt P09619); conditions: at 1 µM
# [3] = molecular target: Platelet-derived growth factor receptor beta (Homo sapiens) (UniProt P09619); conditions: at 10 µM
# [4] = molecular target: RAC-gamma serine/threonine-protein kinase (Homo sapiens) (UniProt Q9Y243); conditions: at 1 µM
# [5] = molecular target: RAC-gamma serine/threonine-protein kinase (Homo sapiens) (UniProt Q9Y243); conditions: at 10 µM
# [6] = molecular target: Protein kinase C gamma type (Homo sapiens) (UniProt P05129); conditions: at 1 µM
# [7] = molecular target: Protein kinase C gamma type (Homo sapiens) (UniProt P05129); conditions: at 10 µM
# [8] = molecular target: T1, 3-phosphoinositide-dependent protein kinase 1 (Homo sapiens) (UniProt O15530); conditions: at 1 µM
# T1 sequence (whole entry): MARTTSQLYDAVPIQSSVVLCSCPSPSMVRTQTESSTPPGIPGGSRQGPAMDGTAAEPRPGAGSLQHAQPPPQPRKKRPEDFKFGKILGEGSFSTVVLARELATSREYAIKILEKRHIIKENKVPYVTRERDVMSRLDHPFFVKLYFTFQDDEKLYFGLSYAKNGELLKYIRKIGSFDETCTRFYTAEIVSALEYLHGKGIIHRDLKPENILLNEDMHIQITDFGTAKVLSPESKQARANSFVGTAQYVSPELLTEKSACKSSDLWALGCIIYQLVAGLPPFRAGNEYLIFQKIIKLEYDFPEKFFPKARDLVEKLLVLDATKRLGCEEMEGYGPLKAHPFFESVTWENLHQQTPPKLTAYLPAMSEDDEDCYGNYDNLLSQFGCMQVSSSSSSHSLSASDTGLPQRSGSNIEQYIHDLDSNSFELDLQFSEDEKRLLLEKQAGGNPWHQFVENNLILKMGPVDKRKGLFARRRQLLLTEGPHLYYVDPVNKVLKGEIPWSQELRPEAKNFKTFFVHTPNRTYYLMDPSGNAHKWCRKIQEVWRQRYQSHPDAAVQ
# [9] = molecular target: T1, 3-phosphoinositide-dependent protein kinase 1 (Homo sapiens); conditions: at 10 µM
# [10] = molecular target: cAMP-dependent protein kinase catalytic subunit alpha (Homo sapiens) (UniProt P17612); conditions: at 1 µM
# [11] = molecular target: cAMP-dependent protein kinase catalytic subunit alpha (Homo sapiens) (UniProt P17612); conditions: at 10 µM
# [12] = molecular target: Protein kinase C alpha type (Homo sapiens) (UniProt P17252); conditions: at 1 µM
# [13] = molecular target: Protein kinase C beta type (Homo sapiens) (UniProt P05771); conditions: at 1 µM
# [14] = molecular target: Protein kinase C beta type (Homo sapiens) (UniProt P05771); conditions: at 10 µM
# [15] = molecular target: Protein kinase C alpha type (Homo sapiens) (UniProt P17252); conditions: at 10 µM
# [16] = molecular target: Protein kinase C beta type (Homo sapiens) (UniProt P05771); conditions: at 1 µM; remark: listed apart in the source
# [17] = molecular target: Protein kinase C beta type (Homo sapiens) (UniProt P05771); conditions: at 10 µM; remark: listed apart in the source
# [18] = molecular target: Protein kinase C delta type (Homo sapiens) (UniProt Q05655); conditions: at 1 µM
# [19] = molecular target: RAC-alpha serine/threonine-protein kinase (Homo sapiens) (UniProt P31749); conditions: at 1 µM
# [20] = molecular target: RAC-alpha serine/threonine-protein kinase (Homo sapiens) (UniProt P31749); conditions: at 10 µM
# Sequence of Protein kinase C beta type (Homo sapiens) (P05771 2-671 limits assumed): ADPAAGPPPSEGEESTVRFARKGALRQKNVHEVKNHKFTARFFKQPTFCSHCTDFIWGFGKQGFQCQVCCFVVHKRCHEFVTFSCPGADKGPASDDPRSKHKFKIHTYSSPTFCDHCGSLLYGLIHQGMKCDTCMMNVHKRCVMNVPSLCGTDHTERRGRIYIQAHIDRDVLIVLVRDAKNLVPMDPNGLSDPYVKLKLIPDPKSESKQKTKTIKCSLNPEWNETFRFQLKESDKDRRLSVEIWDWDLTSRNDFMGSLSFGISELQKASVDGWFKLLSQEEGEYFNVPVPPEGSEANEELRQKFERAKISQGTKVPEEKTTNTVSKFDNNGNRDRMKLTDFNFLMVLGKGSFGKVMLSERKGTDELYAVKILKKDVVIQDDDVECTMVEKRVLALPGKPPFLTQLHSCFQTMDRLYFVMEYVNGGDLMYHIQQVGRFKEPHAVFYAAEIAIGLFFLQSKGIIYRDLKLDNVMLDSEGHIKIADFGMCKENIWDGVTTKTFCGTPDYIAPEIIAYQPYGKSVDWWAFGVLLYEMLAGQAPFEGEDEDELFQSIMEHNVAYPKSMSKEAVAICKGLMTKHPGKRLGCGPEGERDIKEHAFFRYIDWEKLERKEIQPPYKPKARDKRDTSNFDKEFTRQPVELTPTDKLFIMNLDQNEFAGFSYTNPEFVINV
# Sequence of Platelet-derived growth factor receptor alpha (Homo sapiens) (P16234 whole entry): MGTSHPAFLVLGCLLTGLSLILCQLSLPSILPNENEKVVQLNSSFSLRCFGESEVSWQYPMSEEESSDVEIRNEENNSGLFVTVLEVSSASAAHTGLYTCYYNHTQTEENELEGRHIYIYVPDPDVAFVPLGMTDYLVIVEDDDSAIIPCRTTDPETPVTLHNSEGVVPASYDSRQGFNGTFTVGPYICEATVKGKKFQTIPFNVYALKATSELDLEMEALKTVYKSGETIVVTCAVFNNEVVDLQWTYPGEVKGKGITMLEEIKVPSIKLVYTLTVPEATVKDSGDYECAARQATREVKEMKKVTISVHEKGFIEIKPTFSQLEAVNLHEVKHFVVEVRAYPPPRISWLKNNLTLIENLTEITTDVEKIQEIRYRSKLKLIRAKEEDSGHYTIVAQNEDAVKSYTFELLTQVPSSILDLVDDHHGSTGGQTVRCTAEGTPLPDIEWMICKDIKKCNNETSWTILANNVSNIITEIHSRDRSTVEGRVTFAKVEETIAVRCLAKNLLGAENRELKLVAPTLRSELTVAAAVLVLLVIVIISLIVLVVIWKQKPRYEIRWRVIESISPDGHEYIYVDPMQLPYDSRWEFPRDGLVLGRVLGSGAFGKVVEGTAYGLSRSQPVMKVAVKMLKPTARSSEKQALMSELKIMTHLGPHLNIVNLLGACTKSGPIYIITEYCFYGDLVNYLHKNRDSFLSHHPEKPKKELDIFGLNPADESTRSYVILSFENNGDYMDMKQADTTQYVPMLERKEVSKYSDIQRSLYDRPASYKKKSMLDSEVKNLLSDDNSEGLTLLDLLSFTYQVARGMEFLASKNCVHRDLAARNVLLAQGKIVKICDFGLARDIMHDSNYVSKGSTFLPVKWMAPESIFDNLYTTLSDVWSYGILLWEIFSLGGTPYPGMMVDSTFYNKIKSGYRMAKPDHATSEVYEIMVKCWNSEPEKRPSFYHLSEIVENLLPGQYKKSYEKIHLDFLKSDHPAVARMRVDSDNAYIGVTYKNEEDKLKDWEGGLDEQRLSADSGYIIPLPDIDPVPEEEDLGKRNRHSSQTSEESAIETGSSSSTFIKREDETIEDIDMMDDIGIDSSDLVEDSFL
# Sequence of RAC-gamma serine/threonine-protein kinase (Homo sapiens) (Q9Y243 whole entry): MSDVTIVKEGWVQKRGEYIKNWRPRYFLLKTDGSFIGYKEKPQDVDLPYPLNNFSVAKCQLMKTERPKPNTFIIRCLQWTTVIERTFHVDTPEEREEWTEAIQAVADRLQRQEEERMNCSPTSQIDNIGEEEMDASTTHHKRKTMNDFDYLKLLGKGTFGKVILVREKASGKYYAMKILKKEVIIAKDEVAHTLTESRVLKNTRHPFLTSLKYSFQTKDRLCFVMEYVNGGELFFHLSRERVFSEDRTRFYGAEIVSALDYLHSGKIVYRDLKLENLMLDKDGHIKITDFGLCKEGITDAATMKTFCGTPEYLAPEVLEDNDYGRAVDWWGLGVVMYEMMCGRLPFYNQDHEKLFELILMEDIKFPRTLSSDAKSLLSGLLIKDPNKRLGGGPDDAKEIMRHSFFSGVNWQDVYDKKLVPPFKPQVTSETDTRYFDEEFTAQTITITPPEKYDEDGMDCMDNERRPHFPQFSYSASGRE
# Sequence of Platelet-derived growth factor receptor beta (Homo sapiens) (P09619 whole entry): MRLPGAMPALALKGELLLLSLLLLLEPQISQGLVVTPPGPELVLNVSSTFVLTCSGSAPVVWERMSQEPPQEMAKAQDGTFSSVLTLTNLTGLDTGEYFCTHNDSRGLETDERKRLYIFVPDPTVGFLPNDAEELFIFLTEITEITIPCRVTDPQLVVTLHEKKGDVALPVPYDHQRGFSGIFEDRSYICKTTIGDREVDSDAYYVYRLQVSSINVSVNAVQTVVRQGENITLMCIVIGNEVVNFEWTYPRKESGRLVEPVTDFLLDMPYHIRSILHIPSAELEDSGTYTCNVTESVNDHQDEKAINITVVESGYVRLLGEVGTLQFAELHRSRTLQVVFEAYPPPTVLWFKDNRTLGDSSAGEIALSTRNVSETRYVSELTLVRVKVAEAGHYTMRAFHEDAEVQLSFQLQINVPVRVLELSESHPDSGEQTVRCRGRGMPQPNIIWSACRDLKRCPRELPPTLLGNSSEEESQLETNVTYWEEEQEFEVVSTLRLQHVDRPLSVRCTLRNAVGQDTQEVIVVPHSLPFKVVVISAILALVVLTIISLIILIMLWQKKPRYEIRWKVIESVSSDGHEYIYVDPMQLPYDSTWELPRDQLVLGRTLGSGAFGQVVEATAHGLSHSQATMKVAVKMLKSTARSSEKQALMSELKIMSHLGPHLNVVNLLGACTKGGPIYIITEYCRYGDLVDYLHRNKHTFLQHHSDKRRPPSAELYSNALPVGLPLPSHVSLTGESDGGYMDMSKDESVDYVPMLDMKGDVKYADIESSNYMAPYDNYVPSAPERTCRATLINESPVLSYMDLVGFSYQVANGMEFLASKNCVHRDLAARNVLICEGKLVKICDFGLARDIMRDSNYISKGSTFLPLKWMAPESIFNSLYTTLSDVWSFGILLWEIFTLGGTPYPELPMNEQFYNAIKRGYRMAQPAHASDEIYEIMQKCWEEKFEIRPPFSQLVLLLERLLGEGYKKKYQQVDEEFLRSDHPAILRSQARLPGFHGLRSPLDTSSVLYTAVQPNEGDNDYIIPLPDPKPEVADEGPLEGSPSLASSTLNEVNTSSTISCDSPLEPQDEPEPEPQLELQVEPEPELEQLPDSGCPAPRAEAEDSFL
# Sequence of RAC-alpha serine/threonine-protein kinase (Homo sapiens) (P31749 whole entry): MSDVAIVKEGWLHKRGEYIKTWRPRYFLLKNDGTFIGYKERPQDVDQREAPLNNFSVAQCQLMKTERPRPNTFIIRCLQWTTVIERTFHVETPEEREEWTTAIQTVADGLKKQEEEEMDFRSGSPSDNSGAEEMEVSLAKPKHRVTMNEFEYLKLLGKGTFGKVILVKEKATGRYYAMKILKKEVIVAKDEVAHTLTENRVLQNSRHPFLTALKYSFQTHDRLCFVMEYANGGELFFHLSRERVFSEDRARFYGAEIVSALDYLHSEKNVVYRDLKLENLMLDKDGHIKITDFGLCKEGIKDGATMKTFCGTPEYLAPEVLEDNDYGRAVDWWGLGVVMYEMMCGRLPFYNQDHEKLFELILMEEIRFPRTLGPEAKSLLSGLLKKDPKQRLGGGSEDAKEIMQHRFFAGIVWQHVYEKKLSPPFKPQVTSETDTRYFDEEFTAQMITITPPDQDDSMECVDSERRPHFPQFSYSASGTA
compound,measurement,setting,value
N/C(=N\[N+](=O)[O-])N/N=C\c1ccc(-c2cccc([N+](=O)[O-])c2)o1,residual activity,[1],54%
same,residual activity,[2],100%
same,residual activity,[3],60%
same,residual activity,[4],77%
same,residual activity,[5],77%
same,residual activity,[6],91%
same,residual activity,[7],94%
O=C1NC(=O)c2c1c1c3ccccc3n3c1c1c2c2ccccc2n1C1CCC3O1,residual activity,[1],81%
same,residual activity,[2],90%
same,residual activity,[3],86%
same,residual activity,[8],27%
same,residual activity,[9],4%
same,residual activity,[10],70%
same,residual activity,[11],68%
same,residual activity,[4],96%
same,residual activity,[5],84%
same,residual activity,[12],96%
same,residual activity,[13],95%
same,residual activity,[14],91%
same,residual activity,[6],92%
same,residual activity,[7],96%
CCn1cnc2c(Nc3cccc(Cl)c3)nc(N[C@@H]3CCCC[C@@H]3N)nc21,residual activity,[1],86%
same,residual activity,[3],76%
same,residual activity,[9],84%
same,residual activity,[4],94%
same,residual activity,[5],61%
same,residual activity,[12],89%
same,residual activity,[15],58%
same,residual activity,[13],98%
same,residual activity,[14],85%
same,residual activity,[16],99%
same,residual activity,[17],92%
same,residual activity,[6],81%
same,residual activity,[7],45%
same,residual activity,[18],86%
Nc1n[nH]c2nnc(-c3c(-c4ccccc4)nn4ccccc34)cc12,residual activity,[19],111%
same,residual activity,[20],99%
CO[C@@H]1[C@H](N(C)C(=O)c2ccccc2)C[C@H]2O[C@]1(C)n1c3ccccc3c3c4c(c5c6ccccc6n2c5c31)C(=O)NC4,residual activity,[19],97%
same,residual activity,[20],99%
CN[C@@H]1C[C@H]2O[C@@](C)([C@@H]1OC)n1c3ccccc3c3c4c(c5c6ccccc6n2c5c31)C(=O)NC4,residual activity,[8],1%
same,residual activity,[9],0%
C[C@@H](N)[C@H]1CC[C@H](C(=O)Nc2ccncc2)CC1,residual activity,[19],88%
same,residual activity,[20],76%
CC(C)(C)c1cc(C=C(C#N)C#N)cc(Br)c1O,residual activity,[1],106%
same,residual activity,[2],103%
same,residual activity,[3],103%
same,residual activity,[8],102%
same,residual activity,[19],98%
same,residual activity,[20],102%
same,residual activity,[4],106%
same,residual activity,[5],97%
same,residual activity,[12],106%
same,residual activity,[13],106%
same,residual activity,[14],97%
same,residual activity,[16],108%
same,residual activity,[17],108%
same,residual activity,[6],98%
same,residual activity,[7],103%
same,residual activity,[18],98%
